# From PubChem BioAssay (NCI)
# About 83,000 compounds went through this panel and 20% of them were active in at least one assay; those are over-represented in the sample as a whole.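 For each line, cells grew in 96-well plates with the test compound present at a single concentration for 48 hours.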 Unmarked numbers belong to inactive results. Calls of active or inactive are those of the source. Rule for the calls: active = growth percent below 10; inactive = the rest.
# Assays:
# Assay in all cases: NCI-60 one-dose screen, 48 h (100 = growth as untreated, 0 = no growth, -100 = all killed)
# Conditions in all cases: 10 µM unless noted
# NCI-H23 lung = test system: NCI-H23 lung
# NCI-H226 lung = test system: NCI-H226 lung
# NCI-H322M lung = test system: NCI-H322M lung
# HOP-62 NSCLC = test system: HOP-62 NSCLC
# NCI-H460 lung = test system: NCI-H460 lung
# HOP-92 NSCLC = test system: HOP-92 NSCLC
# NCI-H522 lung = test system: NCI-H522 lung
# A549/ATCC NSCLC = test system: A549/ATCC NSCLC
# 786-0 renal = test system: 786-0 renal
# COLO 205 colon = test system: COLO 205 colon
SMILES,growth (NCI-H23 lung),growth (NCI-H226 lung),growth (NCI-H322M lung) [%],growth (HOP-62 NSCLC),growth (NCI-H460 lung),growth (HOP-92 NSCLC),growth (NCI-H522 lung),growth (A549/ATCC NSCLC),growth (786-0 renal),growth (COLO 205 colon)
COc1cc2c(cc1OC)C(Sc1ccc(Cl)cc1)c1c(nc(N)c(C#N)c1N)O2 (stereo not given),-20.2% (active),16.2%,42.1,63%,-55% (active),20.1%,-67.6% (active),44.1%,-17.1% (active),-65.6% (active)
CCCn1c(N)c(C(N)=O)sc1=S,105%,103%,101,98.9%,114%,89.5%,94.5%,112%,103%,118%
COc1ccc(C2=NN(c3ccc(S(N)(=O)=O)cc3)C(c3ccc(Cl)cc3)C2)c(O)c1 (stereo not given),63.7%,84.6%,71.6,90.2%,45%,58.6%,48.8%,33%,67.1%,69.7%
O=c1nc(-c2ccccc2)c2cc(-c3ccc(N4CCCC4)nc3)ccc2[nH]1,73.1%,77.2%,82.6,62.6%,57.7%,61.4%,37.6%,59.7%,69.5%,88.3%
N#Cc1c(-c2ccc(F)cc2)nc(N/N=C/c2cccc(O)c2)nc1N1CCOCC1,99.9%,100%,81.4,92%,98.3%,64.4%,69.5%,82.3%,65.1%,73.4%
O=S(=O)(O)c1ccc(N=NSc2ccc3ccccc3c2)cc1,93.4%,106%,92.8,108%,98.1%,86.4%,97%,100%,102%,108%
CCCn1c2cc(OCc3cn(-c4ccc(Cl)cc4)nn3)ccc2c2ccnc(C)c21,78.1%,69.5%,73,70.1%,71.1%,50.5%,66.4%,70.8%,34.8%,44.1%
CCCCn1c(=O)c(/C=C/C(=O)/C=C/c2ccc(O)c(OC)c2)cc2ccc(Cl)cc21,27.7%,-18.4% (active),50.6,59.6%,14.5%,77.3%,-4.4% (active),26.4%,-0.448% (active),29.7%
N#Cc1ccc(N2Cc3cc(Cl)ccc3OC3=C2C(=O)N(Cc2ccc(F)cc2)C3=O)cc1,3.56% (active),92.6%,96.3,52%,23.6%,-64.1% (active),-63.2% (active),68.5%,-90.5% (active),-73.5% (active)
COC1=CC=CC2(OC)C3(O)CCCc4cccc(c43)N3C(=O)COC132 (stereo not given),96.1%,103%,101,102%,105%,89.9%,78.8%,90.8%,102%,107%
NCCCn1c2c(c3cc(-c4ccn[nH]4)ccc3c1=O)C(=O)c1ccccc1-2,57.6%,56.9%,67.8,42.4%,11.8%,79.2%,30.6%,28.4%,41%,43.8%
N#Cc1ccc(C2C3=C(CCCC3=O)OC3=C2C(=O)c2ccccc2C3=O)cc1 (stereo not given),44.9%,114%,106,111%,103%,76.3%,0.737% (active),108%,94.7%,109%
COc1ccc(-n2cc(COc3ccc4c5ccnc(C)c5n(CC(C)C)c4c3)nn2)cc1,61.9%,52.3%,88.7,56.6%,69.5%,44.9%,37.3%,67.1%,73.9%,68.6%
COc1ccc(C(=O)c2cc(OC)c(C)c(OC)c2)cc1OC(=O)CCl,27.4%,104%,44,30.2%,7.36% (active),75.8%,16.2%,28.5%,42%,80.8%
COc1ccc2c(c1)Oc1nc(N)c(C#N)c(N)c1C2Sc1ccc(SC)cc1 (stereo not given),44.1%,75.6%,77.4,100%,58%,18.4%,-81.5% (active),85.7%,8.66% (active),-3.1% (active)
C#CCOC(=O)[C@]1(C)CCC[C@]2(C)[C@H]3C[C@H]4C(C(C)C)=C[C@]3(CC[C@H]21)[C@@H]1C(=O)CCC(=O)[C@@H]14,84.1%,85.9%,102,80.1%,90.9%,54%,63.7%,76.9%,88.5%,105%
Cc1c(Br)cccc1NC(=O)c1sc2nc3c(cc2c1N)CN(Cc1ccccc1)CC3,40.7%,23.7%,41.2,-2.37% (active),6.71% (active),30.2%,-0.487% (active),21.4%,35.1%,-4.67% (active)
CC(C)Cc1cc(CNC(=O)C2[C@H]3CN(C(=O)c4ccccc4)C[C@@H]23)nn1-c1ccccc1 (stereo not given in full),96.3%,94.1%,95.3,83.4%,102%,115%,49.4%,72.2%,99.4%,93.1%
C#C[C@@]1(O)[C@@H](CO)O[C@@H](n2cc(-c3ccco3)c3c(N)ncnc32)[C@@H]1O,78.6%,70.7%,69.5,67.7%,52.1%,30%,61.7%,68.5%,85.6%,46.4%
C=C1C(=O)O[C@H]2[C@H]1CC/C(COC(=O)CCCCCCCC(=O)OC/C1=C/CC[C@@]3(C)O[C@H]3[C@H]3OC(=O)C(=C)[C@@H]3CC1)=C\CC[C@@]1(C)O[C@@H]21,2.7% (active),47%,84.7,79.2%,61.4%,17.9%,-71.1% (active),82.6%,4.86% (active),-61.6% (active)
Cc1ccc(C(=O)O)o1,100%,104%,105,109%,108%,89.9%,87%,93.1%,97.1%,107%
O=C1CC23OC(C(O)c4ccccc4N12)C1C(c2ccccc2)=NOC13 (stereo not given),66.7%,82%,79.7,68.5%,76.5%,43.3%,40.8%,82.9%,37.2%,50.6%
Cc1c(O)c(=O)ccn1-c1nc2ccccc2s1,102%,92.5%,88,87.3%,99.3%,98.4%,75.4%,92.5%,84.6%,96.4%
Cc1cc(C)c2nc(Nc3nc(C)c(C)c(=O)[nH]3)nc(C)c2c1,18.4%,-4.16% (active),23.8,12.2%,8.55% (active),7.24% (active),7.15% (active),-32.4% (active),6.33% (active),1.63% (active)
CCO/C=N/S(=O)(=O)c1cc2c(cc1Cl)NC=NS2(=O)=O,103%,98.7%,111,93.9%,106%,92.2%,99.4%,89%,100%,108%
C=C1C(=O)O[C@H]2[C@H]1CC/C(COC(=O)c1cc3ccccc3o1)=C\CC[C@@]1(C)O[C@@H]21,32.8%,45.6%,78.1,42.7%,42.2%,-52.7% (active),-58.2% (active),51.4%,-19.1% (active),-65.6% (active)
CCOc1ccc(C2N(c3cc(OC)c(OC)c(OC)c3)C(=O)C2(F)F)cc1 (stereo not given),33.6%,71%,67.2,40.8%,12.7%,55.6%,19.3%,33.6%,64.7%,10.8%
